# Assay results published in PubChem BioAssay AID1347426 (Functional Genomics Laboratory (NCATS/FGL), 2020).
# Among all 31,000 sequences or so, about 1,400 (4.5%) were called active.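 Rule for the calls: active = median seed-adjusted z-score above 1 or below -1; inactive = the rest.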 Shown is part of a subset that was picked to be rich in actives.
# Assay: Novel Modifiers of Survival Motor Neuron (SMN) Protein: Gene Identification via Genome-wide siRNA Screen;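 note: luminescence tracks full-length SMN protein made from the SMN2 reporter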
# Conditions: HEK293T SMN2-luciferase reporter, siRNA knockdown, 72 h; actives lie on both sides
# Summary of the method: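 Steps: spot 1 pmol siRNA, add Lipofectamine RNAiMax in serum-free DMEM, seed HEK293T SMN2–luciferase reporter cells; incubate 72 h at 37 °C; add ONE-Glo; normalize luminescence to control siRNA, log10, MAD. Candidates: |MAD| > 1.0.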
row,Sequence,median seed-adjusted z-score
1,GCUCUGUACAGGAAACUCUTT against IL2RA,0.587 (inactive)
2,CGAACACCGGUGAGGUAUATT against SNRPD3,-2.69 (active)
3,GAAUUGGACUGGAUGCUAATT against DGKK,0 (inactive)
4,GAAAUUGACAUGUUGGAUATT against ANXA4,-0.0932 (inactive)
5,UGACUUUCCUCUCUACGGUTT against SLC10A3,-0.25 (inactive)
6,ACCACCAAAUGAAGAAUAATT against AKR7A3,0.455 (inactive)
7,GCUACAGUCUCUACCCUGATT against BARX1,1.63 (active)
8,CGCAGAAGAUGUACCAGUUTT against CDH22,-0.57 (inactive)
9,GAAUUGAAACGAGCUAGAATT against TAF13,-0.919 (inactive)
10,GCCUUGAUGCUGAUCAUCATT against MEP1B,1.46 (active)
11,GCAAGGCAGCUGUUCUGAATT against PGLS,0.188 (inactive)
12,CAAAGAAGCUUUUUCACUATT against CALM2,0.127 (inactive)
13,GAGAGCAACUUAAAGACGATT against ST18,0.0762 (inactive)
14,GGGAGAGUGGUGAACGUAUTT against CBR1,-0.6 (inactive)
15,CCAUUAUUGACUCACCCUATT against CSTF2T,0.387 (inactive)
16,CCUGCGUCUCUACAACUAUTT against AURKB,0.0901 (inactive)
17,AAUGGAACCUGUAAGUGUATT against GCN5L2,0.013 (inactive)
18,GCGCUUUGGAGAUCCGAGATT against KLC3,-0.156 (inactive)
19,GGUAGCUUCUGAUAAUGAUTT against LEO1,1.2 (active)
20,CAGCACUAUUAGACAGGAATT against ZBTB40,0.187 (inactive)
21,GGGCAGUUCUUGCAACCAUTT against ALDH1A2,0.564 (inactive)
22,CACGGUAUCUCAACCGGAATT against HGS,1.16 (active)

row,Sequence,median seed-adjusted z-score
1,CCAGAAAGCUUCAUCCACATT against MC1R,-0.64 (inactive)
2,GGGAAUAGCUUAUCUUGUUTT against RFC4,-0.386 (inactive)
3,GCAACCACCUAUAUCCUCATT against P2RY10,-0.432 (inactive)
4,GGACACCACAGUACCUAAATT against IL22RA1,-1.14 (active)
5,GAACGAGUCCUUUACUACATT against GFM1,-0.0641 (inactive)
6,CGAUAUUUAUCCUUACCUATT against SLC9A2,-1.02 (active)
7,CAGUGCUACUUGGAAUGUUTT against RHOJ,-0.304 (inactive)
8,CAAGAAUCAUUAAUACAAATT against CCL2,0.651 (inactive)
9,CGGUUCCUUUAUUACCAAATT against TNFRSF21,0.225 (inactive)
10,GCAUAUGGUUCUGAAGAUATT against GTF2E1,1.76 (active)
11,GCACCAUAGACUUUCGGGATT against HPCA,0.12 (inactive)
12,GGAUGUUUUUCGAAGGAUATT against RHEB,-0.387 (inactive)
13,GUCUCUGACGGGUCCAUUATT against BMP1,-0.298 (inactive)
14,CGUGUGGACUUGACAAGCATT against OBSCN,-0.798 (inactive)
15,CCACGUGUUUCAAAGCAGATT against GPR172B,0.184 (inactive)
16,GCAUGGUACUCUAUAGUCUTT against FAT4,-0.363 (inactive)
17,CAUUCACUGAGGCGACAGATT against ABCA9,-0.139 (inactive)
18,AGGUGUUCAUCGGCGUAAATT against GRHL3,-0.0434 (inactive)
19,ACAAUUAUUGGAAAGAGAATT against SPRYD5,0.151 (inactive)
20,GCAGGAGUUUGUUUAAUGATT against UGT1A10,0.286 (inactive)
21,CAAAUACCGUUAAGCUGGATT against HBA1,-1.03 (active)
22,GAAUUGGAAGAAGAUAUCATT against RHOBTB3,0.256 (inactive)

row,Sequence,median seed-adjusted z-score
1,CAGACUUAUUACUAGAUGATT against PRDX5,-0.0386 (inactive)
2,CAGGCAUCAUAUUUUGAAATT against NUDT3,0.674 (inactive)
3,GUGUCGUACUCACAUCCAUTT against PTCH2,-0.191 (inactive)
4,CGAUGAACAUGUUAGACAUTT against AZIN1,-1.14 (active)
5,GGUACCAACAAAUACGAUATT against INPP5J,0.223 (inactive)
6,GCAAGGUCGUCAACCGCAATT against SAPS1,1.16 (active)
7,CUUCUACAGUGGUCACCUATT against VPS29,-0.408 (inactive)
8,GAAUUGACUUCUUGUCUAATT against RAB41,-0.534 (inactive)
9,GGAAUUUCGGCACUCAGAATT against CHIT1,-0.578 (inactive)
10,CGUGUACCCGUUUGACUUUTT against SGSH,0.383 (inactive)
11,GCAUCGCCCUGAUGAGUAATT against ADCY7,-0.0202 (inactive)
12,AGUUAUUGCUACUUCAGAATT against CX3CR1,-0.292 (inactive)
13,GCAACGAUGUUGCCUGGAATT against GPX1,-0.0529 (inactive)
14,GCUGGUCCCUUGGAUAAGATT against MED1,-0.855 (inactive)
15,CGGCUAUGACAAGUCAAUATT against PKDREJ,0.376 (inactive)
16,GGACUCUUCUUUAGCUUUATT against TSPAN31,-1.13 (active)
17,CACUUGAUCUCUUAACCAUTT against 10-Sep,0.571 (inactive)
18,UGACCAUCGUCUACAAGAATT against COPZ2,-1.23 (active)
19,CAGUGCUCAUGGAACUCUUTT against HMGCS2,-0.465 (inactive)
20,GCUCGAUCCCUGCAGAUUATT against LCOR,-0.0435 (inactive)
21,GCCUGAAUGCAGCCCAGUUTT against SP2,-0.617 (inactive)
22,CCACUGGAAUGGUACUUAUTT against UBR1,-0.775 (inactive)

row,Sequence,median seed-adjusted z-score
1,CAUUGUAGAUUACUCAGAATT against RHOT1,-0.189 (inactive)
2,GAUCACGUUUGACAACAAATT against MCOLN1,-0.522 (inactive)
3,GGAUAGCACAUGAUACAGATT against GAN,-1.07 (active)
4,ACUCCUCUCUGUUAAUGGATT against LIN7C,0.021 (inactive)
5,UCUGGCUUAUUAUAACUAUTT against ACOT2,0.578 (inactive)
6,GCAUCUCUUCUAUGCCGAATT against MATN2,0.275 (inactive)
7,UCGAUGUACUGGAGACGGATT against NUCB1,0.232 (inactive)
8,ACCUUGGUGUUGGACCUCATT against RNF26,0.359 (inactive)
9,GCUUCUAUAUUCAUGCUAATT against DDX6,1.12 (active)
10,CCAGACCACUUGCUAUGAATT against GATA6,0.546 (inactive)
11,CGAUAAACUCAGACCAGAATT against IDE,-0.081 (inactive)
12,GGCUUAACUUUAGUGUUGATT against PRDM2,1.12 (active)
13,AGACUAAACUACUCUCGAATT against WDR46,-0.136 (inactive)
14,CCUUCACACGUACCACAAATT against TEKT2,-0.349 (inactive)
15,CCCUCAUCAAGAACUUUCATT against S100A14,0.0172 (inactive)
16,CAACGAUAGCUUAUCCCAATT against LPGAT1,0.625 (inactive)
17,CCUUCUCCGUGAUUGAGGATT against LGI4,-0.239 (inactive)
18,GGCAGGAGGUUUAAGAAGUTT against PPP3R2,-0.143 (inactive)
19,CACUUUAGAUGAUAUCAGATT against PPP3CA,0.74 (inactive)
20,GGAUUCAUCCGGUCCAGAUTT against PEX5L,0.0982 (inactive)
21,CAGAUGCGGUUUAAACAGATT against TBC1D9B,-0.906 (inactive)
22,CGACGACGUGCAAGACCAATT against ZNF787,-0.0628 (inactive)

row,Sequence,median seed-adjusted z-score
1,GGACCUGUAUUGGGAACAATT against ASPHD2,-0.719 (inactive)
2,GGUGGUAUCCUGUUCACAATT against TM9SF4,-0.0191 (inactive)
3,GUAACACCGUUGAAGCUAATT against E2F8,0.209 (inactive)
4,CAAUCAAAGGGAAACUUGATT against TPT1,0.236 (inactive)
5,CCAUGGAUUUUGUACUGCUTT against VPS35,-0.511 (inactive)
6,GAAGAGUGCUUGAAAUUUUTT against GFRA1,0.125 (inactive)
7,CCUGAACACACCUUACAUATT against RNASE8,0.00771 (inactive)
8,AAUUCCUCUUCAACAUGUATT against HOXD9,-0.123 (inactive)
9,GCAGUAGAAGUAUCCGGGATT against THSD4,0.0657 (inactive)
10,CCAUUGUAGUCUCUCCUCUTT against RECQL5,0 (inactive)
11,CCUAUUCCCGAAGCCGUUATT against PLAUR,-0.118 (inactive)
12,GCAUGUUGUUGAUCAUGGATT against MAFB,0.674 (inactive)
13,GCACGACUGUUACUGGACUTT against POLRMT,0.0812 (inactive)
14,GGAUGAGAAGAGACGUAGATT against DNMT1,0.185 (inactive)
15,GCACUAUAUGAAUACGCAATT against AUP1,0.305 (inactive)
16,AUCAAGUCUUCUUACAAGATT against VDAC2,0.648 (inactive)
17,CCUACACCAUGAUCGGAAATT against KIF26B,-0.153 (inactive)
18,GAACAUCCGUGAGCAAGGATT against KCNJ8,0.329 (inactive)
19,GAUGAUCGCUUCAACCUGATT against DDX6,1.12 (active)
20,UGACCCAGAUUAUCGCCGATT against POLR2I,-3.27 (active)
21,CAACCAGAAUUACUGCUAUTT against PCDH10,-0.488 (inactive)
